For experiment [1], the target named is Cellular tumor antigen p53 (Homo sapiens) (UniProt P04637). As to the kind of experiment: Primary qHTS for small molecule compounds that upregulate eGFP-tagged delta133p53alpha (in N-terminal) cells. (AID 2060322). Also: nearly all actives have a fitted effect of over 75% in size. Also: potency is read from the fitted curve at half-maximal effect.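 As to activation: cells pre-induced with doxycycline then dosed without doxycycline; series mostly up to about 56 µM; 0% = DMSO vehicle and 100% = reference activator.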 As to conditions: NCI-H358 eGFP-delta133p53alpha fluorescence, 24 h; activation: hits give high values. The gist of the method: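 NCI-H358 cells pre-induced 24 h with 10 ng/ml doxycycline for eGFP-delta133p53alpha, plated dox-free and exposed 24 h at 37C to titrated compounds. Fixed, Hoechst-stained; gated GFP peak intensity by laser scanning cytometry, normalized to DMSO (0%) and 57.5 uM 5-azacytidine (100%).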

Experiment [2] has as its target Aldehyde dehydrogenase, mitochondrial (Homo sapiens) (UniProt P05091). The experiment in a line: qHTS for Inhibitors of the Aldehyde Dehydrogenase Family (ALDH2) Primary screen (AID 2061308).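 Also: plate controls were vehicle for no effect and reference inhibitor for full effect; nearly all actives have a fitted effect of over 55% in size.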 On the technique in general: qHTS replaces the single test concentration by a dilution series.
Experiment [3] can be described thus: BET inhibitor-based combinations targeting novel dependencies in MECOM-rearranged (r) AML: SET-2 cell line (AID 2202231). Also: nearly all actives have a fitted effect of over 35% in size. Also: potency is read from the fitted curve at half-maximal effect.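 As to viability: plate controls were DMSO treated cells for no effect and wells without cells for full effect.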 As to conditions: SET-2 AML cells viability, CellTiter-Glo luminescence, 48 h; viability: hits give low values, concentration not given here. An outline of the steps:
(§1)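 Cells were plated at 500 per well and exposed to an 11-point dose series of each drug for 48 hr. Viability was measured by CellTiter-Glo luminescence, normalized to DMSO and empty-well controls, and summarized as AUC and per-cell-line Z-AUC.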

A short description of experiment [4]: BET inhibitor-based combinations targeting novel dependencies in MECOM-rearranged (r) AML: UCSD-AML1 cell line (AID 2202235). Also: nearly all actives have a fitted effect of over 40% in size. Also: potency is read from the fitted curve at half-maximal effect. The gist of the method:
(§2)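 Activity is given as area under the curve and as Z-AUC, mean-centred within each cell line. It comes from 11-point dose curves normalized to DMSO and empty wells. CellTiter-Glo luminescence was read after 48 hr drug exposure of 500 cells/well.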

A short description of experiment [5]: BET inhibitor-based combinations targeting novel dependencies in MECOM-rearranged (r) AML: AML-191 cell line (AID 2202236; also: nearly all actives have a fitted effect of over 35% in size; also: potency is read from the fitted curve at half-maximal effect). An outline of the steps: as §1
Experiment [6] is described as follows: BET inhibitor-based combinations targeting novel dependencies in MECOM-rearranged (r) AML: AML-194 cell line (AID 2202237; also: nearly all actives have a fitted effect of over 40% in size; also: potency is read from the fitted curve at half-maximal effect). An outline of the steps:
as §1

Experiment [7] in a line: BET inhibitor-based combinations targeting novel dependencies in MECOM-rearranged (r) AML: OCI-AML3 cell line (AID 2202232). Also: nearly all actives have a fitted effect of over 35% in size. Also: potency is read from the fitted curve at half-maximal effect. As to conditions: Potency: OCI-AML3 viability. The gist of the method: as §1
Experiment [8] can be described thus: BET inhibitor-based combinations targeting novel dependencies in MECOM-rearranged (r) AML: MV-4-11 cell line (AID 2202233). Also: potency is read from the fitted curve at half-maximal effect; nearly all actives have a fitted effect of over 45% in size. An outline of the steps:
as §2

A short description of experiment [9]: BET inhibitor-based combinations targeting novel dependencies in MECOM-rearranged (r) AML: HNT-34 cell line (AID 2202234). Also: nearly all actives have a fitted effect of over 35% in size. Also: potency is read from the fitted curve at half-maximal effect. The gist of the method:
as §2

For experiment [10], the target named is Retinaldehyde dehydrogenase 3 (Homo sapiens) (UniProt P47895). As to the kind of experiment: qHTS for Inhibitors of the Aldehyde Dehydrogenase Family (ALDH1A3) Validation screen (AID 2061312). Also: nearly all actives have a fitted effect of over 45% in size. Also: potency is read from the fitted curve at half-maximal effect.
Experiment [11] has the same target. As to the kind of experiment: qHTS for Inhibitors of the Aldehyde Dehydrogenase Family (ALDH1A3) Confirmatory screens (AID 2061311). Also: potency is read from the fitted curve at half-maximal effect; nearly all actives have a fitted effect of over 60% in size.
For experiment [12] the target is unchanged. As to the kind of experiment: qHTS for Inhibitors of the Aldehyde Dehydrogenase Family (ALDH1A3) Primary screen (AID 2061315).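 Also: plate controls were DMSO vehicle for no effect and reference inhibitor for full effect.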

“And” between values parts separate entries of the source, which are not always exact repeats. Equal values may be shown once. Inconclusive results are not listed. Unmarked numbers belong to inactive results. The source made the active and inactive calls. Calls follow the shape of the dose curve; as a rule, active = well fitted curve in the direction sought with a large enough effect; inconclusive = small, poorly fitted or top-dose-only effect, or another doubt; inactive = no such curve, though single readings can be large; an effect the other way counts as inactive or inconclusive.

Sequence of Cellular tumor antigen p53 (Homo sapiens) (P04637 whole entry, looked up): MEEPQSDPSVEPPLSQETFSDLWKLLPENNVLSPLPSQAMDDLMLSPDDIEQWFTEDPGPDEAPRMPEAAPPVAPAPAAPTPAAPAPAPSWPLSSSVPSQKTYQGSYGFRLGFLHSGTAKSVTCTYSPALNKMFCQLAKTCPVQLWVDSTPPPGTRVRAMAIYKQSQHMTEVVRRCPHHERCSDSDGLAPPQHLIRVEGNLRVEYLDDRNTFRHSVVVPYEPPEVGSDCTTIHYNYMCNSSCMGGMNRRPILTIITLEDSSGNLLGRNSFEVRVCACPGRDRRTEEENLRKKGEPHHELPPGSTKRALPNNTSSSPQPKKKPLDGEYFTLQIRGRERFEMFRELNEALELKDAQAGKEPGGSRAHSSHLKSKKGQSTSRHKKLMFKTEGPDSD

Consider `O=C(/C=C/C=C/c1ccc2c(c1)OCO2)N1CCCCC1`, for which the activation in experiment [1] was -7.63%. Further, the Potency entry in experiment [2], in experiment [4], in experiment [5] and in experiment [6] was “inactive” each time. Further, the viability in experiment [3] is 96.4%.
As for `Cc1ccc([N+](=O)[O-])cc1S(=O)(=O)N(C)/N=C/c1cnc2ccc(Br)cn12`, the Potency was 0.213 µM (active) in experiment [1]; 166 nM (active) in experiment [3]; 235 nM (active) in experiment [7]; 41.7 nM (active) in experiment [8]; 166 nM (active) in experiment [9]; 166 nM (active) in experiment [4]. Also, the Potency in experiment [5] was 166 nM (active); in [6], 186 nM (active). Further, in experiment [2], the Potency result is “inactive”.
Turning to `CCCS(=O)c1ccc2nc(NC(=O)OC)[nH]c2c1` (centres undefined), in [1], the activation is -21.8% and -4.96%. Besides, the Potency result in experiment [2] was “inactive”. In addition, the Potency is 26300 nM (active) in [7], 23500 nM (active) in experiment [8], 8330 nM (active) in [5] and 11800 nM (active) in experiment [6].
For `COc1cc2c(cc1OCCCN1CCCC1)N=C(N)C21CCC1`, in experiment [1], the activation is 5.59%. The Potency result in [2], in experiment [7], in experiment [9], in experiment [4], in [5] and in experiment [6] was “inactive” each time. Besides, the viability in experiment [3] is 106%.
Take `COc1cc(N2CCC(N)CC2)ccc1Nc1ncc(Cl)c(-c2c[nH]c3ccccc23)n1`: the Potency is 26.9 µM (active) in experiment [1]; 5900 nM (active) in experiment [7]; 66.1 nM (active) in experiment [8]; 1320 nM (active) in experiment [9]; 1480 nM (active) in experiment [4]; 8330 nM (active) in experiment [5]. Besides, the Potency in [6] was 10500 nM (active). For the same compound, the Potency entry in experiment [2] is “inactive”.
As for `CNC(=O)c1ccccc1Nc1nc(Nc2ccc(N3CCOCC3)cc2OC)ncc1Cl`, the Potency in experiment [1] is 3.06 µM (active) and 21.3 µM (active); in experiment [3], 16600 nM (active); in [7], 833 nM (active); in experiment [8], 263 nM (active); in experiment [9], 1320 nM (active); in experiment [4], 2350 nM (active). For the same compound, the Potency entry in experiment [2] was “inactive”.
For `OCc1ccc(-c2ccc(-c3ccc(CO)s3)o2)s1`, the activation in [1] is 23.8% and 25%. For the same compound, the Potency entry in experiment [2] was “inactive”. Also, the Potency is 13200 nM (active) in experiment [8], 26300 nM (active) in experiment [5] and 26300 nM (active) in experiment [6].
Turning to `O=c1c(-c2ccc(O)cc2)coc2cc(O[C@@H]3O[C@H](CO)[C@H](O)[C@H](O)[C@H]3O)ccc12`, the activation in experiment [1] was 8.65%. In addition, the Potency result in [10] was “inactive”.
Turning to `O=C(/C=C/c1cccc(S(=O)(=O)Nc2ccccc2)c1)NO`, the Potency is 5.44 µM (active) in [1]; 263 nM (active) in [3]; 742 nM (active) in experiment [7]; 296 nM (active) in experiment [8]; 934 nM (active) in [9]; 742 nM (active) in [4]. Further, the figures for the Potency in [5] and in [6] were 934 nM (active) and 1050 nM (active), respectively. The Potency result in experiment [2] is “inactive”.
On to `CNC(=O)c1c(F)cccc1Nc1nc(Nc2cc3c(cc2OC)CCN3C(=O)CN(C)C)nc2[nH]ccc12`, for which the activation in experiment [1] is 42.7%. Besides, the Potency result in [2] is “inactive”. Further, the Potency in experiment [3] was 8330 nM (active); in experiment [7], 9340 nM (active); in experiment [8], 7420 nM (active); in [9] it was 6610 nM (active); in [4], 8330 nM (active); in experiment [5], 8330 nM (active).
Take `N#C/C(=C\c1ccc(O)c(O)c1)C(=O)Nc1ccccc1`: the activation in experiment [1] was -12.1%. Further, the Potency in experiment [11] is 2250 nM (active).
Regarding `CN(C)Cc1c(C(=O)NCCOc2ccc(C(=O)NO)cc2)oc2ccccc12`, the Potency in [1] was 21.7 µM (active); in experiment [3], 662 nM (active); in experiment [7] it was 590 nM (active); in [8] it was 263 nM (active); in experiment [9], 934 nM (active); in experiment [4], 662 nM (active). The Potency was 742 nM (active) in experiment [5] and 934 nM (active) in experiment [6]. In [2], the Potency result was “inactive”.
In the case of `O=c1[nH]nc(OCCCc2ccc(Cl)cc2)c(NCc2cccnc2)c1Br`, the activation in [1] is -4.06% and -19.1%. Moreover, the Potency entry in [2] and in experiment [12] was “inactive” in each case. In experiment [6], the Potency was 20900 nM (active).
For the compound `COc1ccccc1C(=O)Nc1cc2c(cc1N1CCCC1)n(C)c(=O)n2C`, the activation in experiment [1] was -44.7%. The Potency entry in experiment [2] is “inactive”. Moreover, the Potency is 16600 nM (active) in experiment [8] and 26300 nM (active) in experiment [9].
Regarding `COc1cc(N2CCN(C(C)=O)CC2)ccc1Nc1ncc(Cl)c(Nc2ccc(N3CCN(C(C)=O)CC3)cc2OC)n1`, the activation in experiment [1] was -5.36%. Also, in [2], the Potency result is “inactive”. The Potency in experiment [8] was 934 nM (active); in experiment [9], 6610 nM (active); in [4], 4170 nM (active).
Turning to `Cn1nc(-c2ccc(C(F)(F)F)cc2)nc2c(=O)n(C)c(=O)nc1-2`, the Potency in experiment [1] is 4.78 µM (active); in [10], 2510 nM (active).
With `O=C1OCc2cc3cccc(O[C@@H]4O[C@H](CO)[C@@H](O)[C@H](O)[C@H]4O)c3c(O)c21`, the activation in [1] is -11.5%. Also, the Potency in experiment [11] was 13900 nM (active).
Turning to `O=C(O)[C@H](Cc1ccc(Nc2nccc3ccncc23)cc1)NC1=C(Br)C(=O)C12CCCCC2`, in experiment [1], the activation was -6.21%. In addition, the Potency entry in experiment [12] was “inactive”.
The corresponding values for `C=C/C=C/[C@@H]1OC[C@H](/C=C/C=C/C)[C@H]1O` are -11.5% and “inactive”.
The corresponding values for `COc1ccccc1NC(=O)Nc1ccc2ccccc2c1` are -9% and “inactive”.
Consider `CC/C=C\C/C=C\C/C=C\CCCCCCCC(=O)OCC(O)COC1OC(CO)C(O)C(O)C1O` (centres undefined), for which the activation in [1] was 29.8%. In addition, in [12], the Potency result was “inactive”.
Regarding `CC(C)C(CO)Nc1nc(Nc2ccc(C(=O)O)c(Cl)c2)c2ncn(C(C)C)c2n1` (centres undefined), the activation in [1] is 6.21%. The Potency entry in experiment [10] and in experiment [12] was “inactive” throughout.
In the case of `C=Cc1cc2oc(-c3ccc(O)c(F)c3)nc2cc1O`, the activation in experiment [1] was -1%. Also, the Potency result in experiment [12] was “inactive”.

By viability is commonly meant a read-out of living cells in per cent, often relative to untreated cells.

The values above are taken from PubChem BioAssay (NCATS).
